{
  "source": "paper PMC7819943",
  "about": "“Rice protein-binding microarrays: a tool to detect cis-acting elements near promoter regions in rice”",
  "note": "Whole data set: some 35,000 sequences, median “fluorescence intensity (a.u.)” near 10,000, cut for the highest 2% near 52,000. This is one part of a sample in which the highest values are shown more often than they occur.",
  "data": [
    {"molecular_target": "T1, OsWOX13 (Oryza sativa, UniProt Q5QMM3 1-267)", "T1 sequence": "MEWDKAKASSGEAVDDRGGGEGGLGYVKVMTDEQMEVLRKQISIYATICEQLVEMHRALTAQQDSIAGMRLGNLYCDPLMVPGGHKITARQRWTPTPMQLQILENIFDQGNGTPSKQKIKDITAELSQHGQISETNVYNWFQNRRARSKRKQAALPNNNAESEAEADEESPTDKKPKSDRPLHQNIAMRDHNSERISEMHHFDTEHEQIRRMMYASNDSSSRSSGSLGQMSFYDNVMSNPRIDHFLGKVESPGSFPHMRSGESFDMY", "assay": "protein-binding microarray (RPBM); PBS, 2% BSA, 51.3 ng/ul salmon testes DNA, 50 uM zinc acetate, 200 nM TF, 25 C, 1 h; high values mean tight binding", "settings": "protein: recombinant; tags: N-terminal polyhistidine and DsRed monomer fusion (pET32a); label: CyDye5-dUTP incorporated in the synthesized complementary strand; 3' TTTTT single-stranded linker to array surface; dsDNA, one strand shown", "how_it_was_run": "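Binding signal is defined as the fluorescence intensity of each feature in arbitrary units, read on an Axon 4000B scanner. Transcription factors with N-terminal polyhistidine and DsRed fusions came from E. coli BL21-CodonPlus and were purified on Ni–NTA. They were incubated at 200 nM for 1 h at 25 °C on a custom Agilent array that had been made double-stranded with Cy5-dUTP, with 50 µM zinc acetate present, and the array was washed.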", "values": [
      {"sequence": "TGTTATTTCAATCTCAGGATTGAGTGCAAGCAATCTGTTTCGGAGTCACCTAGTGCAG", "binding signal": "4210 fluorescence intensity (a.u.)"},
      {"sequence": "GTAGATAGATGGCACATTGGCAGTGATGGCTGTGTACAGTCGGAGTCACCTAGTGCAG", "binding signal": "8260 fluorescence intensity (a.u.)"},
      {"sequence": "CTTTAAAATTAATTAAATTTGAAAATTAGTAACGAGGGGACGGAGTCACCTAGTGCAG", "binding signal": "26700 fluorescence intensity (a.u.)"},
      {"sequence": "TTTTAGGTTAATTACTTCTATTGGTCAACTCAATATGCAGCGGAGTCACCTAGTGCAG", "binding signal": "5660 fluorescence intensity (a.u.)"},
      {"sequence": "TTACATTAGCAATTGATTGCTCTTATTTGACCATGATGTTCGGAGTCACCTAGTGCAG", "binding signal": "31500 fluorescence intensity (a.u.)"},
      {"sequence": "CCATGATGATGAGTCATTTTAACAGTCTGCAAGTACTAAACGGAGTCACCTAGTGCAG", "binding signal": "8500 fluorescence intensity (a.u.)"},
      {"sequence": "CGTGTGCAGTGCAGTGATGATTGAGAAAGGCCATGCCATACGGAGTCACCTAGTGCAG", "binding signal": "3900 fluorescence intensity (a.u.)"},
      {"sequence": "GTTTGATTGGAGCAATGTCTCAATGGGTGAGAAGATGAGGCGGAGTCACCTAGTGCAG", "binding signal": "54300 fluorescence intensity (a.u.)"},
      {"sequence": "CACAGAATCCTTAATTAATTATATACATATATTGATCATGCGGAGTCACCTAGTGCAG", "binding signal": "16200 fluorescence intensity (a.u.)"},
      {"sequence": "AATTAATAAAATAAATCTATTACAGTTAACTAAAGGTATTCGGAGTCACCTAGTGCAG", "binding signal": "5780 fluorescence intensity (a.u.)"},
      {"sequence": "GTTTGATTGATTGATTTCGTGTACCATGCGGACTTCAGATCGGAGTCACCTAGTGCAG", "binding signal": "65100 fluorescence intensity (a.u.)"},
      {"sequence": "CCAATTGACTATATATAACATAGTACTTGCTAGCTTAATTCGGAGTCACCTAGTGCAG", "binding signal": "3640 fluorescence intensity (a.u.)"},
      {"sequence": "TCGATTGACTGGACGAGGAATAGTAACCCTGCACATTGTGCGGAGTCACCTAGTGCAG", "binding signal": "44100 fluorescence intensity (a.u.)"},
      {"sequence": "CACCAGTGATCTTATAATTGTAAATTTTGATCCAAGATTCCGGAGTCACCTAGTGCAG", "binding signal": "3800 fluorescence intensity (a.u.)"},
      {"sequence": "AATTGATTAAGATGATGATGAAAGATAATACAGCTCGATCCGGAGTCACCTAGTGCAG", "binding signal": "27100 fluorescence intensity (a.u.)"},
      {"sequence": "AAAGCATTCATGTTAATTTTCTCCTAACTCAAATCGAATGCGGAGTCACCTAGTGCAG", "binding signal": "3260 fluorescence intensity (a.u.)"},
      {"sequence": "TTACGATGATATATAATTGGACGGAAGCAGCGATCATGCTCGGAGTCACCTAGTGCAG", "binding signal": "14100 fluorescence intensity (a.u.)"},
      {"sequence": "TCCCCTTGATTGATTGATCACCATTATTATAACATCCTCTCGGAGTCACCTAGTGCAG", "binding signal": "64400 fluorescence intensity (a.u.)"},
      {"sequence": "GAAAATAGTATGATTGAAAATGACGTAAAGTGAATAGACCCGGAGTCACCTAGTGCAG", "binding signal": "23000 fluorescence intensity (a.u.)"},
      {"sequence": "TAGTTAAATTTCCATTTAACTAGGGATAAATTAAATGGCTCGGAGTCACCTAGTGCAG", "binding signal": "20200 fluorescence intensity (a.u.)"},
      {"sequence": "GATTATAATTTGTAAGATAATTGACCATGGAGAAGATTCACGGAGTCACCTAGTGCAG", "binding signal": "16300 fluorescence intensity (a.u.)"},
      {"sequence": "TCTGCTTAAAAGGATGATTAAATTTTAGATTAAAGTGGCGCGGAGTCACCTAGTGCAG", "binding signal": "10200 fluorescence intensity (a.u.)"},
      {"sequence": "CCAAAATAAACAACCAAAATTTCGCCGTGTAACTAACTCTCGGAGTCACCTAGTGCAG", "binding signal": "3300 fluorescence intensity (a.u.)"},
      {"sequence": "TGTAATTATAATTTATTTTATTGTGATTTGATTTATCATCCGGAGTCACCTAGTGCAG", "binding signal": "59800 fluorescence intensity (a.u.)"},
      {"sequence": "TGTTAACTAATTAAATACCCATTATCAAACATTTAATTGACGGAGTCACCTAGTGCAG", "binding signal": "22900 fluorescence intensity (a.u.)"},
      {"sequence": "CTAATTGGCAAATTAAACAAAGAAGAAGAGGAAAGGAAGGCGGAGTCACCTAGTGCAG", "binding signal": "44700 fluorescence intensity (a.u.)"},
      {"sequence": "CCAGTGATCAATTTAGCTCCATTTCACTAGTGCAATCTGTCGGAGTCACCTAGTGCAG", "binding signal": "9160 fluorescence intensity (a.u.)"},
      {"sequence": "GTTATCATGATTTATATTCCCAAGGTTTGACTTAAACATTCGGAGTCACCTAGTGCAG", "binding signal": "11400 fluorescence intensity (a.u.)"},
      {"sequence": "TTTCTAATTTCTTTCAGCATCGTATTAATGTCGATATTAACGGAGTCACCTAGTGCAG", "binding signal": "3250 fluorescence intensity (a.u.)"},
      {"sequence": "CCTGATTAATTGGGTCGTCGTTCCATTCCCAGCCGATCGACGGAGTCACCTAGTGCAG", "binding signal": "65200 fluorescence intensity (a.u.)"},
      {"sequence": "GCCGCCACCTTCGCCTTTATAAAGCTTACCTTTGCTACCACGGAGTCACCTAGTGCAG", "binding signal": "64800 fluorescence intensity (a.u.)"},
      {"sequence": "TAATTAAATTGTCATATCACTTCTTAACTTATTGGACTAACGGAGTCACCTAGTGCAG", "binding signal": "5280 fluorescence intensity (a.u.)"},
      {"sequence": "AGATAATTAAGTATTTTACGTAAAATAAGATAGTATTAATCGGAGTCACCTAGTGCAG", "binding signal": "5240 fluorescence intensity (a.u.)"},
      {"sequence": "ATTTAACTGTATAAACAATTAATAACAAGAATTGTGTATACGGAGTCACCTAGTGCAG", "binding signal": "16100 fluorescence intensity (a.u.)"},
      {"sequence": "CTTGAGATGATTAGACTCCTAATGTAGCTCATGATTATATCGGAGTCACCTAGTGCAG", "binding signal": "14400 fluorescence intensity (a.u.)"},
      {"sequence": "AATATAAATTTAGATTAGCAGTGGTAAGAAGAGGGACGTCCGGAGTCACCTAGTGCAG", "binding signal": "22600 fluorescence intensity (a.u.)"},
      {"sequence": "CAAGATTGGGCGAGGGAGGGAGGAGTCCAGATCCTGCCTCCGGAGTCACCTAGTGCAG", "binding signal": "3250 fluorescence intensity (a.u.)"},
      {"sequence": "GCAAATGTAGGTAAGATTGAGATTGACTTTATGTGGGTCCCGGAGTCACCTAGTGCAG", "binding signal": "12500 fluorescence intensity (a.u.)"},
      {"sequence": "TATTAAACGAATTATCACAAAATTATAGATTTATCATGTTCGGAGTCACCTAGTGCAG", "binding signal": "3760 fluorescence intensity (a.u.)"},
      {"sequence": "AACTAATTAATTTATTGGCAGGCACTGGCCTACCAAACCTCGGAGTCACCTAGTGCAG", "binding signal": "53100 fluorescence intensity (a.u.)"},
      {"sequence": "TCAATTGATTATTACTGCCGCTTACTGTCTCCTCTACTGCCGGAGTCACCTAGTGCAG", "binding signal": "53300 fluorescence intensity (a.u.)"},
      {"sequence": "AACCCTGATTTCCGTGCTCAACGTTTGACCGTCCGTCTTGCGGAGTCACCTAGTGCAG", "binding signal": "4670 fluorescence intensity (a.u.)"},
      {"sequence": "TGTTAATTTGAAATTTGGAAGATGTAATTAACTGTTGCCACGGAGTCACCTAGTGCAG", "binding signal": "46900 fluorescence intensity (a.u.)"},
      {"sequence": "GACATATTGTCACCGGTTTTGATTAGTTGTGGATATCTGGCGGAGTCACCTAGTGCAG", "binding signal": "6960 fluorescence intensity (a.u.)"},
      {"sequence": "GACTTGATTTACAGATTTATTGACAGAGTTTTGCTAAGCTCGGAGTCACCTAGTGCAG", "binding signal": "56600 fluorescence intensity (a.u.)"},
      {"sequence": "ATGTTAATGCAAAATAAATTAAATACATAGCAAGGTACTACGGAGTCACCTAGTGCAG", "binding signal": "11200 fluorescence intensity (a.u.)"},
      {"sequence": "TTACCAAATTTCACTGTTAACAGCGGTGCGTGGGTATTGACGGAGTCACCTAGTGCAG", "binding signal": "6390 fluorescence intensity (a.u.)"},
      {"sequence": "CGTTGATTATTGCGATCGAAACCGTCTCATATAATTTTGCCGGAGTCACCTAGTGCAG", "binding signal": "52500 fluorescence intensity (a.u.)"},
      {"sequence": "ACTAATTAGACTTAAAAGATTTGTCTCATGATTTACTCCCCGGAGTCACCTAGTGCAG", "binding signal": "56300 fluorescence intensity (a.u.)"},
      {"sequence": "ACGTTTAATTACGGGAAACCGGCTAAAACCCACCACACATCGGAGTCACCTAGTGCAG", "binding signal": "6640 fluorescence intensity (a.u.)"},
      {"sequence": "TAATTAATTATAATTAATTAATCCTACTGGTGCTTTCCTTCGGAGTCACCTAGTGCAG", "binding signal": "54300 fluorescence intensity (a.u.)"},
      {"sequence": "ATAAATAAACTTATTTTGAGATAATGGTGTAATAGTGTAGCGGAGTCACCTAGTGCAG", "binding signal": "5300 fluorescence intensity (a.u.)"},
      {"sequence": "ATATAATTACAATACAATCGTAGTGTAATTACACTGTAACCGGAGTCACCTAGTGCAG", "binding signal": "14800 fluorescence intensity (a.u.)"},
      {"sequence": "TAAGTTAATAGATATTTAACGTTTATAATAAGATTTGTTTCGGAGTCACCTAGTGCAG", "binding signal": "9590 fluorescence intensity (a.u.)"},
      {"sequence": "GTTGATGATGTGGCTTCTTGCTTGTCTTGCTTTATAGGAGCGGAGTCACCTAGTGCAG", "binding signal": "5720 fluorescence intensity (a.u.)"},
      {"sequence": "CGATTTCTTGTTTAATTACTAATCAATTTCATACATTCATCGGAGTCACCTAGTGCAG", "binding signal": "13400 fluorescence intensity (a.u.)"},
      {"sequence": "TTAGATAAAATTAATTTGTCTTGCTTTTGTAGGCTGCAGACGGAGTCACCTAGTGCAG", "binding signal": "27700 fluorescence intensity (a.u.)"}
    ]}
  ]
}
